PNC assembly inh = inhibitors of perinucleolar compartment assembly; activity change (PNC), negative = inhibition, % at 10 µM; hit rate 3.1% among 140,000; PC3M PTB-GFP, PNC prevalence imaging, 16 h; stronger effect = lower value; AID 2417;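 active = readout at or below -70, meaning at least 70% loss of cells showing the perinucleolar compartment, a nuclear body marking cancer cells; inconclusive = readout between -30 and a set limit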;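 also: plate controls were DMSO wells for no effect and camptothecin positive control wells for full effect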
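Compounds are pinned in duplicate onto adhered PC3M cells stably expressing GFP-tagged PTB and incubated 16 h at 37 C. Cells are then fixed, nuclei stained with Hoechst, and PNC-positive cells counted.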
ALDH1A1 inh = ALDH1A1 (human) enzyme inhibition. P00352. Purified ALDH1A1, NADH fluorescence, propionaldehyde substrate. Potency, µM (top dose mostly 75.3 µM), inactives show at the highest dose activity, negative = inhibition, hits mostly inhibitors. hit rate 7.3% among 220,000. AID 1030;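 also: potency is read from the fitted curve at half-maximal effect; plate controls were no enzyme wells and a reference inhibitor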
Target sequence (P00352 whole entry, looked up): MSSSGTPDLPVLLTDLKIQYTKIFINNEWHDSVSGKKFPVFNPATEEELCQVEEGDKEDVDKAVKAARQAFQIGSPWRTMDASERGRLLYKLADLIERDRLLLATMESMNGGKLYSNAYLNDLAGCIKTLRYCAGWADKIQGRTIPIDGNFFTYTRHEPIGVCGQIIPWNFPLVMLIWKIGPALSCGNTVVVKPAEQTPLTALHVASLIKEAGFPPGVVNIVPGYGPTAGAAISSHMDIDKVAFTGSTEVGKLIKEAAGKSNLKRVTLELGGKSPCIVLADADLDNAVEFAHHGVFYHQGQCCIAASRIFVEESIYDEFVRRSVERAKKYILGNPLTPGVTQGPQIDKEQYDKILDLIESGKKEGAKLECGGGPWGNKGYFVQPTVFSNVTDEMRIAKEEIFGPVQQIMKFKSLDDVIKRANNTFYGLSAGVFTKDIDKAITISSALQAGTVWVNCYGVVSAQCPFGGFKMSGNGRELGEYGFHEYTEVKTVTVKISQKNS
HPGD inh = inhibitors of human 15-hydroxyprostaglandin dehydrogenase (HPGD) | P15428 | purified HPGD, NADH fluorescence kinetic, PGE2 substrate | Potency, µM, for the others: at the highest dose activity change, negative = inhibition, actives largely listed as inhibitors | hit rate 4.3% among 150,000 | AID 894; also: potency is read from the fitted curve at half-maximal effect
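NADH formation kinetics: reaction with 30 uM PGE2 and 1 mM NAD+ (final), 20 nM enzyme, Tris-HCl pH 8 with Tween 20, after 15 min compound preincubation at room temperature. Fluorescence change, last versus first of five reads.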
The depositor's hits bear a star; ! = a repeat was not active; [ ] = remark or other dose. A selection: hits, their analogues and other compounds. The true share with any hit is near 11%. Unless noted, calls follow the shape of the dose curve; as a rule, active = well fitted inhibition curve with a large enough effect (not every such curve was filed as active); inconclusive = small, poorly fitted or top-dose-only effect, or another doubt; inactive = no such curve, though single readings can be large or run the other way. Unless noted, % is scaled to controls: 0 for no effect and ±100 for the full control effect.

CCc1ccc2c(c1)[C@H]1OCC[C@H]1[C@@H](c1cccs1)N2 was read as PNC assembly inh -109*, ALDH1A1 inh -2% and HPGD inh -20%.
For Cc1ccccc1NC(=O)COC(=O)c1cc(=O)c2ccccc2o1 the results were ALDH1A1 inh 0%.
For O=C(Nc1ccc2c(c1)C(=O)N(c1ccccc1)C2=O)C1CCCO1 (centres undefined) the results were PNC assembly inh -20, ALDH1A1 inh 14µM* and HPGD inh -10%.
For COc1ccc(-n2nnnc2SCC(=O)NCCc2ccccc2)cc1OC the results were ALDH1A1 inh -15%.
C[C@](N)(Cc1ccc(O)c(O)c1)C(=O)O was read as PNC assembly inh 20, ALDH1A1 inh 5.6µM*! and HPGD inh inconclusive.
For CC1=C(C(N)=O)C(c2ccc(C)o2)C(C(N)=O)=C(C)N1 the results were PNC assembly inh inconclusive, ALDH1A1 inh 40µM* and HPGD inh -10%.
For COc1ccc(COC(=O)N/N=C2/C[C@@H](O)[C@@H](O)[C@@H]3[C@@H]4C(=O)N([C@@H](C)c5ccccc5)C(=O)[C@H]4CC[C@H]23)cc1 the results were ALDH1A1 inh 4%[13.5 µM].
For COc1ccc(/C=C2\CN(Cc3ccccc3)C/C(=C\c3ccc(OC)cc3)C2=O)cc1 the results were PNC assembly inh 45, ALDH1A1 inh 16µM* and HPGD inh -14%.
Screening O=C(NC(=S)Nc1cc(S(=O)(=O)N2CCOCC2)ccc1N1CCOCC1)C1CCCC1 returned ALDH1A1 inh 3%.
`N#Cc1c(-c2ccco2)c2c([nH]c1=S)CCCC2` gave PNC assembly inh inconclusive, ALDH1A1 inh 20µM* and HPGD inh 16µM*.
CC[N+]1(CC)CC2CCC(C)(C1)C2(C)C (centres undefined) was read as ALDH1A1 inh 6%.
COc1ccc2nc(NC(=O)C3CCCO3)sc2c1 (centres undefined) was read as ALDH1A1 inh -9%.
`Cn1c(-c2cc(Br)ccc2O)n[nH]c1=S` gave PNC assembly inh inconclusive, ALDH1A1 inh 3% and HPGD inh 14µM*.
Screening COc1ccccc1C(=O)NCC(=O)n1nc(C)cc1C returned PNC assembly inh inconclusive, ALDH1A1 inh 9% and HPGD inh -17%.
CCCCCCC=O was read as ALDH1A1 inh -9% and HPGD inh -3%.
Screening CC(/C=C1\SC(=S)N(CC(=O)N2CCN(c3ccccc3)CC2)C1=O)=C\c1ccccc1 returned PNC assembly inh 11, ALDH1A1 inh inconclusive and HPGD inh -7%.
For CCOc1cc(C=O)ccc1OCC(N)=O the results were ALDH1A1 inh 11µM*.
Screening CCn1nnnc1SCC(=O)Nc1nc2ccc(OC)cc2s1 returned PNC assembly inh -100*, ALDH1A1 inh -9% and HPGD inh -15%.
Cc1ccc(S(=O)(=O)NCC(=O)OCN2C(=O)c3ccccc3C2=O)cc1 was read as PNC assembly inh 12, ALDH1A1 inh 4µM* and HPGD inh -6%.
`O=[N+]([O-])c1ccc2nccn2c1` gave PNC assembly inh 24, ALDH1A1 inh 0% and HPGD inh -5%.
For COc1ccc(-c2nc(SCC(=O)Nc3cc(C)on3)n[nH]2)cc1 the results were PNC assembly inh inconclusive, ALDH1A1 inh 10% and HPGD inh -18%.
`O=C(NCc1ccccn1)C1CCN(Cc2cnn(-c3ccccc3)c2-n2cccc2)CC1` gave PNC assembly inh -12, ALDH1A1 inh 25µM* and HPGD inh -14%.
Screening NC(=O)CSCc1c(Cl)cccc1Cl returned PNC assembly inh -4, ALDH1A1 inh 1% and HPGD inh 2%.
For COc1ccc(C2C(C#N)=C(C)NC3=C2C(=O)c2ccccc23)cc1 (centres undefined) the results were PNC assembly inh 27, ALDH1A1 inh inconclusive and HPGD inh -20%.
Screening COC(=O)c1ccccc1NC(=S)NC(=O)CC(C)C returned PNC assembly inh 44, ALDH1A1 inh 11% and HPGD inh -3%.
Cc1ccc(-n2ncc3c(NNC(=O)c4cccs4)ncnc32)cc1 was read as ALDH1A1 inh 1%.
`CCn1c(SCC(=O)N2CCN(c3cccc(Cl)c3)CC2)nc2ccccc2c1=O` gave PNC assembly inh inconclusive, ALDH1A1 inh 28µM* and HPGD inh -18%.
Screening CCN(CC)S(=O)(=O)c1ccc(C(=O)Oc2coc(CSc3nc(C)cc(C)n3)cc2=O)cc1 returned PNC assembly inh 48, ALDH1A1 inh 2% and HPGD inh -9%.
Screening COC(=O)c1ccccc1NC(=O)COC(=O)CSc1nnc(N)s1 returned ALDH1A1 inh -7%.
For O=C(NNC(=O)c1cccc(Br)c1)Nc1ccc(Cl)cc1 the results were ALDH1A1 inh 2%.
For Cc1coc(C)c1C(=O)CC1(O)C(=O)N(CCc2ccccc2)c2ccccc21 (centres undefined) the results were PNC assembly inh 22, ALDH1A1 inh 4.5µM* and HPGD inh inconclusive.
`CC(=O)O[C@H]1CC[C@]2(C)C(=CC[C@H]3[C@H]4C[C@H]5O[C@]6(CC[C@H](C)CN6)[C@H](C)[C@@H]5[C@]4(C)CC[C@@H]32)C1` gave ALDH1A1 inh -4%[13.5 µM] and HPGD inh -7%.
Screening O=CC(=O)c1ccccc1 returned ALDH1A1 inh 2.8µM* and HPGD inh -8%.
Screening Cc1ccc(S(=O)(=O)NC(=O)OC23COCN2COC3)cc1 returned ALDH1A1 inh 9%[13.5 µM] and HPGD inh -6%.
CC1OC(n2cc(F)c(=O)[nH]c2=O)C(O)C1O (centres undefined) was read as ALDH1A1 inh 3% and HPGD inh -8%.
Screening CN1/C(=C/C(=S)NC(=O)C2(C)CC2(Cl)Cl)C(C)(C)c2ccccc21 (centres undefined) returned ALDH1A1 inh 4µM*.
`O=C(NNC(=O)c1cccs1)c1ccc([N+](=O)[O-])cc1` gave ALDH1A1 inh 3%.
For CCOC(=O)N1CCN(C(=O)CSc2nc(-c3cccc(C)c3)ns2)CC1 the results were PNC assembly inh -5, ALDH1A1 inh inconclusive and HPGD inh inconclusive.
CC(=O)Oc1ccccc1C1C[C@]2(C)CC(=O)NC2N1C(C)=O (some centres undefined) was read as ALDH1A1 inh 15%.
`O=C(Cc1cccs1)N(CC1CCCO1)C1(C(=O)NC2CCCC2)CCCCC1` (centres undefined) gave ALDH1A1 inh 2%.
For CCCSC1=N/C(=C\C=C\c2ccco2)C(=O)S1 the results were PNC assembly inh 14, ALDH1A1 inh 28µM* and HPGD inh -28%.
Cc1cccc(NC(=S)Nc2ccccn2)c1C was read as PNC assembly inh inconclusive, ALDH1A1 inh inconclusive and HPGD inh -3%.
For Cc1cc(Cl)ccc1NC(=S)NCC(C)C the results were PNC assembly inh inconclusive, ALDH1A1 inh -12% and HPGD inh -15%.
Screening COc1cccc(C2CC(=O)Nc3cc4c(cc32)OCCO4)c1OC(C)C (centres undefined) returned PNC assembly inh 12, ALDH1A1 inh 11% and HPGD inh -10%.
`Cc1c(NS(=O)(=O)c2ccc(N3CCCCC3)c([N+](=O)[O-])c2)c(=O)n(-c2ccccc2)n1C` gave PNC assembly inh 14, ALDH1A1 inh -3% and HPGD inh -4%.
Screening Cc1cc(NS(=O)(=O)c2ccc(NC(=O)/C=C/c3ccc(C)o3)cc2)nc(C)n1 returned ALDH1A1 inh 3.5µM*.
For O=C(O)C1CC=CCC1C(=O)Nc1ccc2c(c1)OCCO2 (centres undefined) the results were PNC assembly inh -119*, ALDH1A1 inh inconclusive and HPGD inh -9%.
